Source: PubChem
Tgondii IFNg: T. gondii growth inhibition with IFN-gamma, primary screen, cell-based. Toxoplasma gondii growth in IFN-gamma-treated host cells; stronger effect = lower value. activity change, negative = inhibition, % (no concentration beside the values). 3.8% of 69,000 active. AID 1259416, 2018; in the data active means activity change below about -70%, passing the limit was not always enough;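 further: host cells are HeLa cells infected with Toxoplasma gondii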
The depositor's hits bear a star; ! = not confirmed by another sample. This is one part of a sample in which hits are shown more often than they occur.

Screening COc1ccc(F)c(F)c1C(=O)c1cnc(NC2CCN(S(C)(=O)=O)CC2)nc1N returned Tgondii IFNg -76*.
Screening COc1cccc2c(=O)c(C/C=C(/C)Cl)c(C)[nH]c12 returned Tgondii IFNg -81*.
`COc1cc(Cl)ccc1C(=O)NCC1CCCN(C)C1` (configuration not stated) gave Tgondii IFNg -2.
COCCn1ccnc1C1CC(=O)Nc2cc(O)c(C)cc21 (configuration not stated) was read as Tgondii IFNg -1.
CCN(Cc1cccc(C(=O)Nc2cnn(C)c2)c1)Cc1nc(C)no1 was read as Tgondii IFNg 6.
For CN1CCC2(CC1)N=C(c1ccccc1O)CC(c1ccccc1O)N2 (configuration not stated) the results were Tgondii IFNg 32.
For CCOC(=O)c1nn(CCc2ccccc2)c2c1CN(C(=O)c1csc(SC)n1)CC2 the results were Tgondii IFNg -20.
Screening CCOC(=O)c1nn(CCc2scnc2C)c2c1CN(C(=O)CCc1cccs1)CC2 returned Tgondii IFNg -1.
Screening COc1ccc(Cl)cc1NC(=O)Cn1ncc2c(N3CCN(c4ccccn4)CC3)ncnc21 returned Tgondii IFNg -92*.
`O=C1CCC2(CCN(Cc3ccoc3)CC2)N1Cc1cccnc1` gave Tgondii IFNg 4.
`CC(C)c1ccc(NC(=O)CN2C(=O)CCc3cc(S(=O)(=O)N4CCCCC4)ccc32)cc1` gave Tgondii IFNg -113*.
Screening CCOc1ccc(NC(=O)CN2C(=O)CCc3cc(S(=O)(=O)N4CCC(C)CC4)ccc32)cc1 returned Tgondii IFNg -26.
Screening O=C(Nc1ccc(N2CCOCC2)c(F)c1)c1ccnc(N2CCOCC2)c1 returned Tgondii IFNg 12.
Screening Cl/C(=C\n1cncn1)c1ccc(Cl)cc1Cl returned Tgondii IFNg -59.
`CN(C)CC1(O)CCN(C(=O)CCCCc2ccccc2)C1` (configuration not stated) gave Tgondii IFNg 3.
Cc1ncc(-c2ccncc2)c(-c2ccc(CNC(=O)C3CCOC3)cc2)n1 (configuration not stated) was read as Tgondii IFNg -39.
CCC(=O)OCC(=O)[C@@]1(OC(=O)CC)[C@@H](C)C[C@H]2[C@@H]3CCC4=CC(=O)C=C[C@]4(C)[C@@]3(Cl)[C@@H](O)C[C@@]21C was read as Tgondii IFNg -74*!.
Cc1ccccc1C(=O)Nc1ccc(-c2nc(-c3ccccc3)co2)cc1 was read as Tgondii IFNg 42.
`COc1cccc(NC(=O)Nc2ccc(-c3nc(-c4ccc(C)cc4C)co3)cc2)c1` gave Tgondii IFNg 2.
Screening O=C(Nc1cc(-c2ccccn2)no1)c1cccc2[nH]ccc12 returned Tgondii IFNg 273.
`O=C(COc1ccc(Cl)cc1)Nc1ccc(Cl)cn1` gave Tgondii IFNg 197.
Screening COc1ccc(OC)c(CN(C(=O)c2ccc(C)cc2)C2(C(=O)NCc3ccccc3)CCN(C(C)=O)CC2)c1 returned Tgondii IFNg -4.
`Cc1ccc(N2CCCC2=O)cc1S(=O)(=O)NCCc1c(C)noc1C` gave Tgondii IFNg -22.
`CSCCC(CC(=O)O)NC(=O)c1cccs1` (configuration not stated) gave Tgondii IFNg 31.
For O=C(Nc1ccc(N2CCN(Cc3ccccc3)CC2)cc1)c1ncoc1-c1cccs1 the results were Tgondii IFNg 178.
Screening C=CC(=O)Nc1cccc(Nc2nc(Nc3ccc(N4CCN(C(C)=O)CC4)cc3OC)ncc2C(F)(F)F)c1 returned Tgondii IFNg 2.
`CCn1cc(-c2cc(C(=O)NCCc3cn(C)c4ccc(Cl)cc34)no2)cn1` gave Tgondii IFNg 32.
For COc1ccc(S(=O)(=O)Nc2ccc3c(c2)C(=O)N([C@H](C)CO)C[C@@H](C)[C@H](CN(C)S(=O)(=O)c2ccc(Cl)cc2)OCCCC[C@H](C)O3)cc1 the results were Tgondii IFNg -113*.
`CC(C)NC(=O)[C@H]1CCS(=O)(=O)[C@H]2CN(Cc3ccc(F)cc3)C[C@@H]12` gave Tgondii IFNg 2.
`O=C1CCc2cc(NS(=O)(=O)c3ccc(C(F)(F)F)cc3)ccc2N1` gave Tgondii IFNg -37.
`CN(C)C(=O)N1CCC(c2nc3ccc(N4CCOCC4)cn3n2)CC1` gave Tgondii IFNg -9.
Screening CC(C)(C)C1CCc2onc(C(=O)NCC(C)(C)N3CCCCC3)c2C1 (configuration not stated) returned Tgondii IFNg -15.
CCOC(=O)c1coc(N2C[C@H](O)[C@@H](N3CCOCC3)C2)n1 was read as Tgondii IFNg 3.
`CCCCNc1nc(-c2nnc(-c3ccc(C)cc3)o2)nc2ccccc12` gave Tgondii IFNg -40.
`N#Cc1ccc(-c2ccc3c(c2)[C@H]2[C@H](CCN2C(=O)C2CCCCC2)[C@H](CO)N3)cc1` gave Tgondii IFNg -31.
`C[C@H]1CN([C@@H](C)CO)C(=O)c2cc(C#CC3(O)CCCC3)cnc2O[C@@H]1CN(C)S(=O)(=O)c1cccc(F)c1` gave Tgondii IFNg -112*.
For CC(C)n1cnc2c(-c3cccnc3)nc(C3CCN(C(=O)c4ccccn4)CC3)cc21 the results were Tgondii IFNg 145.
For O=C(Sc1ccc(Cl)cc1)c1cnn(-c2ccc(Cl)cc2)c1C(F)(F)F the results were Tgondii IFNg -95*.
COc1ccc(C(=O)NCCc2sc(-c3ccc(OC)cc3)nc2C)cc1 was read as Tgondii IFNg inactive.
`Cc1cc(C)n(Cc2nc(-c3ccc(NC(=O)c4ccc(F)c(Cl)c4)cc3)oc2C)n1` gave Tgondii IFNg 308.
COc1ccc(NC(=O)N2CCC3(CC2)Nc2cc(F)ccc2-n2cccc23)cc1 was read as Tgondii IFNg inactive.
Screening CCC1=NC2(CCC(C(=O)NCc3ccccc3)CC2)C(=O)N1CC1CC1 (configuration not stated) returned Tgondii IFNg 7.
CN1C(=O)N(C)C2(C(=O)NCc3ccccc3)N=CNN=C12 (configuration not stated) was read as Tgondii IFNg 23.
For CC12CCC(c3nnc(SCC(=O)c4ccc5ccccc5c4)nc31)C2(C)C (configuration not stated) the results were Tgondii IFNg 46.
For Cn1nc(C(F)(F)F)c(-c2ccc(Br)cc2)c1NC(=O)C1CCC1C(=O)O (configuration not stated) the results were Tgondii IFNg -10.
Screening CCc1cnc(N2CCC3(CC2)OC(C(=O)N(C)C)Cn2ccnc23)nc1 (configuration not stated) returned Tgondii IFNg -18.
Screening CCN(CC)c1ncnc2c1cnn2CC(=O)Nc1ccccc1C returned Tgondii IFNg 25.
`C[C@H]1CN([C@@H](C)CO)C(=O)c2cc(C#Cc3ccccc3)cnc2O[C@H]1CN(C)C(=O)c1ccccc1` gave Tgondii IFNg -14.
For O=c1ccc(-n2ccnc2-c2cccnc2)c[nH]1 the results were Tgondii IFNg -5.
`O=c1[nH]c2cc(C(F)(F)F)cc(Br)c2[nH]c1=O` gave Tgondii IFNg -64.
Screening CCCc1nnc(NC(=O)C2CC(=O)N(CCc3c[nH]c4ccc(Cl)cc34)C2)s1 (configuration not stated) returned Tgondii IFNg -91*.
Cn1nnnc1SCC(=O)N1CCOCC1 was read as Tgondii IFNg -3.
Nc1ncnc2c1C(=O)N(c1ccc(C3CCC(CC(=O)O)CC3)cc1)CCO2 (configuration not stated) was read as Tgondii IFNg 5.
`Cc1ccc(S(=O)(=O)N2CCC3(CC(C(=O)N(C)C(C)C)=NO3)C2)cc1` (configuration not stated) gave Tgondii IFNg 12.
`Cc1cc(-c2ccnc3c2ccn3C)c(=O)[nH]c1C` gave Tgondii IFNg -4.
